About 2,400 (1.1%) of roughly 220,000 compounds were called active. A call without a number means that no potency is given here. Not shown: some 7% with an inconclusive outcome. The sample holds actives, similar compounds and a random draw of the others, so the mix is not that of the screen. Calls follow the shape of the dose curve; as a rule, active = well fitted inhibition curve with a large enough effect; inconclusive = small, poorly fitted or top-dose-only effect, or effect the other way; inactive = no such curve, though single readings can be large or run the other way.
Potency is read from the fitted curve at half-maximal effect.

The test is described as follows: qHTS Multiplex Assay to Identify Dual Action Probes in a Cell Model of Huntington: Aggregate Formation (GFP). Also: nearly all actives have a fitted effect of over 60% in size. The following applies: PC12 HttQ103-GFP aggregates, Acumen cytometry, 40 h; series mostly up to 9.22 µM. In short, it runs like this:
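PC12 cells stably carrying ecdysone-inducible HTT exon 1 Q103–GFP were induced with tebufenozide (100 nM final) and treated with library compounds in titration. GFP aggregates in lysates were counted by laser scanning cytometry.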
Take `Cc1ccc(NC(=O)Cn2nc(C)c3ccccc3c2=O)c(C)c1`: the Potency result was “inactive”.

With `O=[N+]([O-])/C=C1\CCCCCN1`, the Potency result is “inactive”. Turning to `Cc1cc(-c2ccccc2)n2nc(C)c(-c3ccccc3)c2n1`, the Potency result is “inactive”. On to `COc1ccc(C(=O)N/N=C(\C)CC(=O)Nc2ccc(Cl)cn2)cc1`, for which the Potency result was “inactive”. Regarding `c1ccc2c(c1)OCC(CNc1ncnc3nc[nH]c13)O2` (configuration not stated), the Potency entry was “inactive”. As to `O=C(NC(Nc1nc2ccc([N+](=O)[O-])cc2s1)(C(F)(F)F)C(F)(F)F)c1ccccc1`, the Potency is 0.126 µM (active). In the case of `COc1cc(/C=N/Nc2nc3ccccc3s2)ccc1O`, the Potency entry was “inactive”.

On to `Cc1cc(=O)[nH]c(SCC(=O)Nc2ccc(Br)cc2)n1`, for which the Potency result is “inactive”. In the case of `COC(=O)C(C)Sc1nc2c(c(=O)n(C)c(=O)n2C)n1Cc1cccc(C)c1` (configuration not stated), the Potency was 28.2 µM (active). In the case of `Cc1nc(CNS(=O)(=O)c2ccc(Oc3ccccc3)cc2)cs1`, the Potency is 10 µM (active).

Take `COc1ccc(NC(=O)C2CCC(CNc3c(N4CCCCC4)c(=O)c3=O)CC2)c(OC)c1` (configuration not stated): the Potency entry was “inactive”. The value for `CCOC(=O)C1CCN(c2ncnc3c2oc2ccc(Br)cc23)CC1` was “inactive”; that for `O=C(Nc1cccc(C(F)(F)F)c1)c1cc(Br)cc(Br)c1O` was 5.01 µM (active); that for `O=C(NNS(=O)(=O)c1ccccc1)c1cnn(-c2ccc(Cl)cc2)c1C(F)(F)F` was “inactive”. For `C/C=N/N(c1ccccc1)c1ccccc1`, the Potency result was “inactive”. Take `COc1ccc(NC(=S)NCCNC(C)=O)cc1`: the Potency result is “inactive”.

With `CC(=O)Nc1cccc(OCC(=O)/C=C2\N(C)c3ccccc3C2(C)C)c1`, the Potency was 11.2 µM (active).

`O=C(Nc1ccc(N2CCN(C(=O)c3ccccc3)CC2)c(Cl)c1)c1cccnc1`: the Potency was 22.4 µM (active).

On to `Cc1nnc(SCC(=O)N2CCc3ccccc3C2)s1`, for which the Potency result was “inactive”. Under `O=C(CC(c1ccccc1)c1cc(Cl)ccc1O)NCCN1CCOCC1` (configuration not stated) stands “inactive”; under `CSc1nc2ccc(NC(=O)c3c(F)cccc3F)cc2s1`, “inactive”.

With `Cc1cccc(CSc2nnc(Cn3c(=O)sc4ccccc43)n2C)c1`, the Potency entry is “inactive”.

Consider `CCOC(=O)N1CCN(Cc2nc3c(c(=O)n(C)c(=O)n3C)n2Cc2ccccc2)CC1`, for which the Potency result is “inactive”. `COCCn1c(C)cc(C(=O)CSc2ncnc3sc4c(c23)CCC4)c1C`: the Potency was 6.31 µM (active). The value for `Cc1ccc(NC(=O)c2ccc(CSc3ncnc4nc[nH]c34)cc2)c(C)c1` was “inactive”; that for `Cc1nc(CNS(=O)(=O)c2cccnc2)cs1` was “inactive”; that for `Oc1ccc(Br)cc1C=Nc1ccc2[nH]ncc2c1` was “inactive”.

Regarding `COc1ccc(C(=O)NC(=S)NNC(=O)CCc2ccccc2)cc1`, the Potency entry was “inactive”. The value for `CCCC(=O)Nc1ccc(C(=O)N/N=C/c2ccc[nH]2)cc1` was “inactive”; that for `CC1(C)CC(=O)c2ccc(O)cc2O1` was “inactive”; that for `O=C(NCC1CCCO1)c1ccccc1-c1nc(-c2ccccc2Cl)no1` (configuration not stated) was “inactive”. Under `O=C(CC(O)(C(F)(F)F)C(F)(F)F)Nc1ccc(Cl)c(Cl)c1` stands 5.01 µM (active); under `COc1ccc(C2(C#N)CCC(C(=O)O)CC2)cc1OC1CCCC1` (configuration not stated), “inactive”; under `O=C(Nc1ccc2ccccc2c1)/C(=C/c1cccc(Br)c1)NC(=O)c1ccco1`, “inactive”.

Regarding `COc1ccc(Cl)cc1CSc1ncn[nH]1`, the Potency result is “inactive”. On to `Cc1nc2c(-c3ccccc3)c(C)[nH]n2c(=O)c1Cl`, for which the Potency was 10 µM (active). For the compound `Cc1[nH]c2ccccc2c1C(=O)COC(=O)C(C)C`, the Potency entry was “inactive”.

On to `CCc1ccc(N(CC)c2ncnc3nc[nH]c23)cc1`, for which the Potency is 10 µM (active). In the case of `OCC(CO)NC1C[C@](O)(CO)[C@@H](O)[C@H](O)[C@H]1O` (some centres not stated), the Potency result is “inactive”. For `COC(=O)CNc1nc(Cl)nc(N2CCC(C)CC2)n1`, the Potency entry was “inactive”. On to `COc1ccc(OCC(=O)Nc2cc(C)c(Cl)cc2OC)c([N+](=O)[O-])c1`, for which the Potency entry was “inactive”. The value for `CCOC(=O)CN(C(=O)COc1nc(-c2ccccc2)cc(C)c1C#N)c1ccc(F)cc1` was “inactive”; that for `CC1CC(=O)Nc2ccccc2N1S(=O)(=O)c1cccs1` (configuration not stated) was “inactive”. With `Cc1nc(SCC(=O)N2CCc3ccccc3C2)c2c(C)c(C)sc2n1`, the Potency is 14.1 µM (active).

Regarding `Cc1cc(N)n(-c2ccc(S(=O)(=O)N3CCCC3)cc2[N+](=O)[O-])n1`, the Potency entry is “inactive”.

With `CCOC(=O)c1c(NC(=O)NC(C)(C)C)sc2c1CCN(C)C2`, the Potency entry was “inactive”. On to `CSC1=NC2(C)CCCCC2C12C=CC(=O)C=C2` (configuration not stated), for which the Potency result is “inactive”. Take `O=[N+]([O-])c1cc(Br)c(O)c(/C=N/Nc2nc3ccccc3s2)c1`: the Potency was 5.01 µM (active).

Consider `CCc1cc(C(=O)c2ccc(OC)cc2)c(NC(=O)CN2CCN(C)CC2)s1`, for which the Potency result is “inactive”. In the case of `O=C(Cc1ccc2c(c1)CCCC2)Nc1ccccc1Cl`, the Potency entry is “inactive”. In the case of `CC(/C=C/c1ccco1)=N/NC(=O)C1COc2ccccc2O1` (configuration not stated), the Potency result was “inactive”. With `O=C(CCCO)N/N=C/c1cc(Br)ccc1O`, the Potency is 7.94 µM (active).

Take `COCCn1c(CN(Cc2ccccc2)Cc2ccccc2)nc2c1c(=O)n(C)c(=O)n2C`: the Potency entry is “inactive”.

On to `O=C(CCCCCNC(=O)c1ccccc1)N/N=C/c1ccccc1`, for which the Potency entry was “inactive”. Take `COc1ccc(-c2cc(C(F)(F)F)nc(SCCC(=O)NCc3ccco3)n2)cc1`: the Potency result was “inactive”. With `O=C(N/N=C/c1cccc([N+](=O)[O-])c1)c1ccncc1`, the Potency result is “inactive”. On to `Cc1nn(Cc2ccc(Cl)c(Cl)c2)c(C)c1NC(=O)c1cc(C2CC2)on1`, for which the Potency is 17.8 µM (active). Consider `CCOc1ccc(NC(=O)CCC(=O)N/N=C/c2ccc([N+](=O)[O-])s2)cc1`, for which the Potency result was “inactive”. `CN1CCN(c2nc(Nc3ccc(O)cc3)nc3ccccc23)CC1`: the Potency result was “inactive”.

On to `COc1cccc2c(=O)n(CC(=O)N3CCCCCC3)ccc12`, for which the Potency result is “inactive”. The value for `Cn1cc(/C=C/c2nc3ccccc3c(=O)n2-c2cccc([N+](=O)[O-])c2)c2ccccc21` was “inactive”; that for `Clc1ccc(CSc2nnc3c(n2)[nH]c2ccccc23)cc1` was “inactive”. In the case of `O=P(O)(CN1CCCCCC1)C1Cc2ccccc2C1`, the Potency entry is “inactive”. For the compound `COc1cc(C(F)(F)F)c(C(=O)N(C)c2ccc(Cl)cc2)cn1`, the Potency result is “inactive”.

With `O=c1c2ccccc2nc2n1C(CSc1ccc(Cl)cc1)CN2` (configuration not stated), the Potency result was “inactive”. Under `COc1ccc(-c2nc3cc([N+](=O)[O-])ccc3o2)cc1OC` stands “inactive”; under `CC(C)CN(CC(C)C)CC(O)CN(c1ccccc1)S(=O)(=O)c1ccccc1[N+](=O)[O-]` (configuration not stated), “inactive”.

Values taken from PubChem BioAssay AID1688 (National Center for Advancing Translational Sciences (NCATS), 2009).
